About 2,000 (36%) of roughly 5,500 compounds were called active. Roughly 18% stayed inconclusive and do not appear here. This is one part of the list. Values without a mark were called inactive. No stated cut-off is given here; in the data, active means normalized growth mostly below about 0.91 (no sharp cut-off); inconclusive means no clear call, values can overlap the other calls; inactive means mostly above about 0.92.
Experiment: chemical genetic growth profiling, strain panel (AID 1159580);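 further: tested at 20 µM; growth read once vehicle control cultures reached saturation at 30 °C; 1 = growth at the plate median or of vehicle wells; lower values mean less growth of the strain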
Details: S. cerevisiae deletion strains, growth OD

With O=c1c(-c2ccccc2)coc2cc(O)cc(O)c12 the normalized growth (locus YAL013W, strain DEP1, active compounds read low) was 0.837 (active), the normalized growth (locus YAL021C, strain ccr4, active compounds read low) was 0.977 and the normalized growth (locus YAL026C, strain drs2, active compounds read low) was 0.927. The normalized growth (locus YAL030W, strain snc1, active compounds read low) was 0.99, the normalized growth (locus YBL061C, strain skt5, active compounds read low) was 0.978 and the normalized growth (locus YBR009C, strain hhf1, active compounds read low) was 0.946. For the same compound, the normalized growth (locus YBR021W, strain FUR4, active compounds read low) was 0.859, the normalized growth (locus YBR023C, strain chs3, active compounds read low) was 0.967 and the normalized growth (locus YBR171W, strain sec66, active compounds read low) was 1.01. The normalized growth (locus YBR229C, strain ROT2, active compounds read low) was 0.853 (active), the normalized growth (locus YBR231C, strain swc5, active compounds read low) was 0.965 and the normalized growth (locus YBR279W, strain paf1, active compounds read low) was 1. For the same compound, the normalized growth (locus YCL011C, strain gbp2, active compounds read low) was 0.969, the normalized growth (locus YCL016C, strain dcc1, active compounds read low) was 0.983 and the normalized growth (locus YCL029C, strain bik1, active compounds read low) was 0.636 (active). For the same compound, the normalized growth (locus YCL061C, strain MRC1, active compounds read low) was 0.961, the normalized growth (locus YCL069W, strain vba3, active compounds read low) was 1 and the normalized growth (locus YCR088W, strain abp1, active compounds read low) was 1.01. For the same compound, the normalized growth (locus YDL005C, strain med2, active compounds read low) was 1.04, the normalized growth (locus YDL035C, strain GPR1, active compounds read low) was 0.825 (active) and the normalized growth (locus YDL040C, strain nat1, active compounds read low) was 1.01. For the same compound, the normalized growth (locus YDL074C, strain BRE1, active compounds read low) was 0.564 (active), the normalized growth (locus YDL101C, strain DUN1, active compounds read low) was 0.494 (active) and the normalized growth (locus YDL185W, strain tfp1, active compounds read low) was 0.332 (active). The normalized growth (locus YDL192W, strain arf1, active compounds read low) was 0.781 (active), the normalized growth (locus YDR001C, strain nth1, active compounds read low) was 1.01 and the normalized growth (locus YDR069C, strain doa4, active compounds read low) was 0.903. The normalized growth (locus YDR101C, strain arx1, active compounds read low) was 0.758 (active), the normalized growth (locus YDR137W, strain rgp1, active compounds read low) was 0.821 (active) and the normalized growth (locus YDR159W, strain sac3, active compounds read low) was 1.08. For the same compound, the normalized growth (locus YDR162C, strain NBP2, active compounds read low) was 0.826 (active), the normalized growth (locus YDR195W, strain ref2) was 1.03 and the normalized growth (locus YDR297W, strain sur2, active compounds read low) was 0.977. For the same compound, the normalized growth (locus YDR318W, strain mcm21, active compounds read low) was 0.819 (active), the normalized growth (locus YDR334W, strain swr1, active compounds read low) was 0.995 and the normalized growth (locus YDR335W, strain msn5, active compounds read low) was 0.993. For the same compound, the normalized growth (locus YDR388W, active compounds read low) was 0.879 (active), the normalized growth (locus YDR392W, strain spt3, active compounds read low) was 0.913 and the normalized growth (locus YDR502C, strain sam2, active compounds read low) was 0.793 (active). It also gave a normalized growth (locus YEL003W, strain gim4, active compounds read low) of 0.971, a normalized growth (locus YEL037C, strain rad23, active compounds read low) of 0.981 and a normalized growth (locus YEL061C, strain CIN8 (second series), active compounds read low) of 1.02. For the same compound, the normalized growth (locus YER015W, strain faa2, active compounds read low) was 0.979, the normalized growth (locus YER016W, strain bim1, active compounds read low) was 1.01 and the normalized growth (locus YER110C, active compounds read low) was 0.84 (active). The normalized growth (locus YER111C, strain swi4, active compounds read low) was 0.963, the normalized growth (locus YER155C, strain BEM2 (second series), active compounds read low) was 0.982 and the normalized growth (locus YER155C, strain BEM2, active compounds read low) was 0.769 (active). The normalized growth (locus YER167W, strain BCK2, active compounds read low) was 0.911, the normalized growth (locus YFR010W, strain ubp6, active compounds read low) was 0.937 and the normalized growth (locus YGL078C, strain dbp3, active compounds read low) was 0.822 (active). For the same compound, the normalized growth (locus YGL086W, strain mad1, active compounds read low) was 0.786 (active), the normalized growth (locus YGL167C, strain pmr1, active compounds read low) was 1.01 and the normalized growth (locus YGL173C, strain kem1, active compounds read low) was 0.991. The normalized growth (locus YGL227W, strain vid30, active compounds read low) was 1.02, the normalized growth (locus YGL240W, strain doc1, active compounds read low) was 0.935 and the normalized growth (locus YGL248W, strain PDE1, active compounds read low) was 0.744 (active). The normalized growth (locus YGL253W, strain hxk2, active compounds read low) was 0.972, the normalized growth (locus YGR135W, strain pre9, active compounds read low) was 0.727 (active) and the normalized growth (locus YGR229C, strain SMI1, active compounds read low) was 0.613 (active). The normalized growth (locus YGR252W, strain gcn5, active compounds read low) was 0.648 (active), the normalized growth (locus YHR013C, strain ard1, active compounds read low) was 0.992 and the normalized growth (locus YHR027C, strain rpn1, active compounds read low) was 0.998. The normalized growth (locus YHR030C, strain SLT2, active compounds read low) was 0.879 (active), the normalized growth (locus YHR079C, strain IRE1 (second series), active compounds read low) was 0.739 (active) and the normalized growth (locus YHR094C, strain hxt1, active compounds read low) was 0.936. For the same compound, the normalized growth (locus YHR129C, strain ARP1, active compounds read low) was 0.795 (active), the normalized growth (locus YHR142W, strain chs7, active compounds read low) was 0.946 and the normalized growth (locus YHR200W, strain rpn10, active compounds read low) was 0.84 (active). For the same compound, the normalized growth (locus YIL066C, strain RNR3, active compounds read low) was 0.817 (active), the normalized growth (locus YIL073C, strain SPO22, active compounds read low) was 0.76 and the normalized growth (locus YIL125W, strain kgd1, active compounds read low) was 0.755 (active). The normalized growth (locus YIR030C, strain dcg1, active compounds read low) was 0.884 (active), the normalized growth (locus YJL092W, strain hpr5, active compounds read low) was 0.993 and the normalized growth (locus YJL095W, strain BCK1 (second series), active compounds read low) was 0.996. For the same compound, the normalized growth (locus YJL095W, strain BCK1, active compounds read low) was 0.447 (active), the normalized growth (locus YJL115W, strain asf1, active compounds read low) was 1.02 and the normalized growth (locus YJL129C, strain trk1, active compounds read low) was 1. The normalized growth (locus YJL134W, strain LCB3, active compounds read low) was 0.924 (active), the normalized growth (locus YJL154C, strain vps35, active compounds read low) was 1.02 and the normalized growth (locus YJL164C, strain tpk1, active compounds read low) was 0.934. For the same compound, the normalized growth (locus YJL166W, strain qcr8, active compounds read low) was 0.966, the normalized growth (locus YJL168C, strain set2, active compounds read low) was 0.973 and the normalized growth (locus YJL187C, strain SWE1 (second series), active compounds read low) was 0.394 (active).

Source: PubChem BioAssay AID1159580 (chemical genetic matrix, 2015)
